# Experimental data published in PubChem BioAssay (NCATS).
# Records with an inconclusive call do not appear. A call without a number means that no potency is given here. Unmarked numbers belong to inactive results. Active and inactive are the calls of the source. Calls come from the whole dose curve; as a rule, active = well fitted curve in the direction sought with a large enough effect; inconclusive = small, poorly fitted or top-dose-only effect, or another doubt; inactive = no such curve, though single readings can be large; an effect the other way counts as inactive or inconclusive.
# What was measured:
# [1] = P-glycoprotein substrates identified in KB-8-5-11 adenocarcinoma cell line, qHTS therapeutic library screen (AID 1346987); note: nearly all actives have a fitted effect of over 65% in size; for activity change, negative = cytotoxicity: series mostly up to about 44 µM
# Method in brief: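 Human cervical adenocarcinoma KB-8-5-11 cells, selected in colchicine to over-express P-gp and assayed without it, were exposed for 72 h to titrated compounds. An ATP-based luminescent viability signal gave AC50.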
# [2] = system: Zika virus NS2B-NS3 protease (unlinked complex); assay: Primary screen GU Rhodamine qHTS for Zika virus inhibitors: Unlinked NS2B-NS3 protease assay (AID 1347159); note: nearly all actives have a fitted effect of over 60% in size
# Method in brief: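 Unlinked NS2B/NS3, 25 nM; Rhod110 peptide, 1.5 microM; compounds, up to 114 microM. Reaction run 15 min at RT in 10 mM Tris-HCl pH 8.0, 0.01% Tween 20; kinetic fluorescence change fitted with a 4-parameter Hill model.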
# [3] = system: Zika virus NS2B-NS3 protease (linked construct); assay: Primary screen NINDS Rhodamine qHTS for Zika virus inhibitors (AID 1347160); note: nearly all actives have a fitted effect of over 55% in size
# Method in brief: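 Single-chain NS2B-NS3 protease, 25 nM, pH 8.0; compounds preincubated 15 min. Activity: Rhodamine110 release from 1.5 microM substrate over 15 min, room temperature, data fitted to 4-parameter Hill.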
# [4] = Confirmatory screen NINDS Rhodamine qHTS for Zika virus inhibitors (AID 1347161); note: potency is the fitted concentration of half-maximal effect; nearly all actives have a fitted effect of over 60% in size
# Method in brief: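 Purified NS2B-NS3 protease with the NS2B hydrophilic domain joined by a flexible linker (25 nM) in 10 mM Tris-HCl pH 8.0, 0.01% Tween 20, preincubated 15 min at RT with compound; Rhodamine110 peptide substrate 1.5 µM; fluorescence change over 15 min; 4-parameter Hill fit.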
SMILES,Potency [1],Potency [2],Potency [3],"activity change, negative = cytotoxicity [1]",Potency [4]
N[C@@H](CCNCc1ccc(Cl)cc1)C(=O)N1CCCCC1,inactive,inactive,inactive,–,–
O=C(NC1CCN(CC(F)(F)F)CC1)c1ccc(-c2cccc(F)c2)nc1,inactive,inactive,inactive,–,–
O=C(O)c1cc(O[C@@H]2O[C@H](CO)[C@@H](O)[C@H](O)[C@H]2O)ccc1O,inactive,inactive,inactive,–,–
COc1ccccc1CN[C@H]1CCCN[C@H]1c1ccccc1,inactive,inactive,inactive,–,–
CC1=CC(=O)CC(C)(C)C1CO[C@@H]1O[C@H](CO)[C@@H](O)[C@H](O)[C@H]1O (some centres undefined),inactive,inactive,inactive,–,–
COc1c(O[C@@H]2O[C@H](CO)[C@@H](O)[C@H](O)[C@H]2O)c(CCC(=O)O)cc2ccoc12,inactive,inactive,inactive,–,–
Nc1c(-c2ccccc2)nc(Cl)c2c(O)n[nH]c(=O)c12,inactive,inactive,inactive,–,–
O=C(O)Cc1cn([C@@H]2O[C@H](CO)[C@@H](O)[C@H](O)[C@H]2O[C@@H]2O[C@H](CO)[C@@H](O)[C@H](O)[C@H]2O)c2ccccc12,inactive,inactive,inactive,–,–
COc1ccc2[nH]c(S(=O)Cc3ncc(C)c(OC)c3C)nc2c1 (centres undefined),inactive,inactive,inactive,–,–
O=C(Nc1cc(-c2ccccc2)nn1-c1ccccc1)c1ccc([N+](=O)[O-])cc1,inactive,inactive,inactive,–,–
COC(=O)C1(O)C(OC(C)=O)CCC2C3(CC(c4ccoc4)OC3=O)C(C)=CCC21C(=O)OC (centres undefined),inactive,inactive,inactive,–,–
CCC1=C(C)C(=O)C(C)CC12C(=O)CCC2C(=O)O (centres undefined),inactive,inactive,inactive,–,–
CC(=O)O[C@@H](C[C@@H]1C=C(C)C(=O)O1)[C@H](C)[C@H]1CCC2[C@@]3(C)CC[C@H](O[C@@H]4O[C@H](CO)[C@@H](O)[C@H](O)[C@H]4O[C@@H]4O[C@@H](C)[C@H](O)[C@@H](O)[C@H]4O)C(C)(C)C3CC[C@@]2(C)[C@@]12COC(=O)C2 (some centres undefined),–,inactive,inactive,-0.38% [at 9.29 µM],–
COc1ccc(C2OCC3C(c4cc(OC)c5c(c4)OCO5)OCC23)cc1OC (centres undefined),inactive,inactive,inactive,–,–
Cc1nnc(-c2sc(NC(=O)[C@H](C(C)C)n3c(=O)[nH]c4ccccc4c3=O)nc2C)o1,inactive,inactive,inactive,–,–
COc1c(C)c(OCC=C(C)C)cc2c1CNC2=O,inactive,inactive,inactive,–,–
CCCCC(=O)N1c2ccccc2NC2=C(C(=O)CCC2)C1c1ccccc1Cl (centres undefined),inactive,inactive,inactive,–,–
CC(=O)O[C@@H]1C(=O)C(C)=C(CCC(C)CC(=O)O)[C@@]2(C)CCCC(C)(C)C12 (some centres undefined),inactive,inactive,inactive,–,–
CCN(CCN(C)C)C(=O)CNCc1cc(C(N)=O)ccn1,inactive,inactive,inactive,–,–
Cc1c(C)c(NCC(=O)N(C)C2CCN(Cc3ccc(C(N)=O)cc3)CC2)c(C)c(C)c1N,inactive,inactive,inactive,–,–
COc1cc(-c2ccc(O)cc2)c(OC)c(O)c1C1=CC(=O)OC1CC(=O)O (centres undefined),inactive,inactive,inactive,–,–
Cc1cc(-c2nncc3c(C(C)(C)C)c(OCc4ncnn4C)nn23)no1,inactive,inactive,inactive,–,–
CC(C)(C)NS(=O)(=O)c1ccc(-c2ccc3[nH]nc(N)c3c2)cc1,inactive,inactive,inactive,–,–
CC1=C[C@@H]2[C@H]3[C@@H]4O[C@@](C)(CC[C@H]4O)[C@H]3CC(=O)[C@]23C(=O)N[C@@H](CC(C)C)[C@@H]3[C@@H]1C,inactive,inactive,inactive,–,–
CC1(C)CC(NC(=O)C(=O)Nc2ccc(Cl)cc2)CC(C)(C)N1,inactive,inactive,inactive,–,–
CC1=C2CC3C(CCC3(C)O)C(C)(O)CC2OC1=O (centres undefined),inactive,inactive,–,–,44.1 µM (active)
CC1(C)CCC[C@]2(C)C1CC=C(CO)[C@H]2CC/C(=C/CO)CO (some centres undefined),inactive,–,inactive,–,–
C/C=C/C=C/C(=O)OC1CC/C=C/C(O)C(O)C(CCC)OC1=O (centres undefined),inactive,–,inactive,–,–
C[C@@H]1O[C@@H](O[C@H]2[C@@H]3C=CO[C@@H](O[C@@H]4O[C@H](CO)[C@@H](O)[C@H](O)[C@H]4O)[C@@H]3[C@@]3(CO)O[C@@H]23)[C@H](O)[C@H](OC(=O)/C=C/c2ccc(O)c(O)c2)[C@H]1O,inactive,–,inactive,–,–
